From PubChem BioAssay AID1117267 (The Scripps Research Institute Molecular Screening Center, 2014)
The campaign covered roughly 92,000 compounds. About 1,200 (1.3%) were called active.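 How the source made its calls: active means activation above the mean of all tested compounds plus 3 SD (cut at about 9.5% in these data); inactive means the rest.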 The list comes from a sample in which actives are over-represented; it also holds similar structures and randomly drawn compounds.

assay: TTR transcription activators in neuroblastoma reporter cells, primary screen, cell-based, luminescence, SH-SY5Y, TTR promoter Gaussia luciferase (AID 1117267); details: at 16.7 µM, hits give high values, 100% = recombinant luciferase protein wells;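 further: cells exposed to compounds for one day before reading; 0% = median of all test compound wells on the plate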

| SMILES | activation |
| --- | --- |
| COC(=O)c1cnn2c(C(F)(F)F)cc(-c3ccco3)nc12 | 10.2% (active) |
| COc1ccc(-c2nn(-c3ccccc3)cc2/C=C\C(=O)N2CCOCC2)cc1[N+](=O)[O-] | -1.35% (inactive) |
| CCOC(=O)c1c(-c2ccccc2)oc2ccc(OCC(N)=O)cc12 | 10% (active) |
| O=C(O)Cn1c(Cc2ccccc2)nc2ccccc21 | 20.6% (active) |
| N#Cc1c(N2CCCCC2)nc(N)c2c(N)nc(SCC(=O)O)cc12 | 0.31% (inactive) |
| CCSc1nc(O)c(C(c2cccc(OC)c2)c2c(O)nc(SCC)[nH]c2=O)c(=O)[nH]1 | 1.15% (inactive) |
| CCCCCc1ccc(-c2cn(Cc3ccc4ccccc4c3)nn2)cc1 | 10.7% (active) |
| Cc1cc(C)c(C#N)c(SCc2ccccc2C(=O)O)n1 | 5.37% (inactive) |
| Cn1cc(CN2CCCC(CO)C2)c(-c2ccc(Oc3ccccc3)cc2)n1 (centres undefined) | 11.1% (active) |
| COC(=O)[C@]12C[C@H](CC(=O)NCc3cccc4ccccc34)C(=O)N(CCc3ccc(OC)c(OC)c3)C1=C[C@H](C1CCCC1)O[C@@H]2C | -1.86% (inactive) |
| COCCNC(=O)C1CCN(C(=O)C2CC(=O)N(c3ccc(C)cc3)C2)CC1 (centres undefined) | 3.12% (inactive) |
| O=S(=O)(NCc1ccccc1Br)c1ccccc1Br | 14% (active) |
| N#Cc1ccc(CSc2nnc3ccccn23)cc1 | -0.39% (inactive) |
| OC(c1ccc(F)cc1)c1ncc(-c2cccc(C(F)(F)F)c2)[nH]1 (centres undefined) | 1.67% (inactive) |
| O=C(O)C1OC(C(=O)O)C2C1C(F)(F)C2(F)F (centres undefined) | 15.5% (active) |
| O=c1ccn([C@@H]2O[C@H](CNS(=O)(=O)c3cc4ccccc4s3)[C@@H](O)[C@H]2O)c(=O)[nH]1 | -0.41% (inactive) |
| O=C(CCc1nnc(CCCCc2ccccc2)o1)NC(c1cccnc1)C(F)(F)F (centres undefined) | -0.47% (inactive) |
| COc1cccc(/C=C2\SC(=N)N(c3ccc(F)cc3)C2=O)c1 | 3.96% (inactive) |
| O=C(COC(=O)c1cc(S(=O)(=O)N2CCCCC2)ccc1Cl)NCc1ccco1 | 2.03% (inactive) |
| CC1=C(C(=O)N2CCOCC2)CC(CC(=O)NCc2cccc3ccccc23)C(=O)N1CCC1=CCCCC1 (centres undefined) | 3.82% (inactive) |
| Cc1ccc(NC(=O)CN(C)Cc2ccc(F)cc2)c([N+](=O)[O-])c1 | 2.25% (inactive) |
| O=C(CN1C(=O)COc2ccccc21)Nc1ccc(F)cc1 | 2.98% (inactive) |

| SMILES | activation |
| --- | --- |
| Cc1cn(C2CC(O)C(CO)O2)c(=O)n(CCCc2ccccc2)c1=O (centres undefined) | 1.94% (inactive) |
| Cc1ccc(-n2c(SCC(=O)Nc3ccc4c(c3)OCO4)nnc2-c2ccccn2)cc1 | -2.71% (inactive) |
| Cn1cc(CN2CCC(C(O)CCc3ccccc3)CC2)c(-c2ccccc2F)n1 (centres undefined) | -1.93% (inactive) |
| O=C(NC1CCCC1)C1c2ccccc2OCC(=O)N1CC(F)(F)F (centres undefined) | -1.49% (inactive) |
| Cc1cccc(NC(=O)Nc2nnc(-c3ccccc3)o2)c1 | -2.14% (inactive) |
| COCCn1c(SCC(=O)N2CCCCCC2)nc2c(c1=O)SCC2 | 0.25% (inactive) |
| C=CCN1C(=O)C2(OCCCO2)c2cccc(Cl)c21 | 0.94% (inactive) |
| O=C(CSc1n[nH]c(-c2cccnc2)n1)Nc1ccc(Cl)cc1 | -0.75% (inactive) |
| CCc1ccccc1NC(=O)Cc1cn(C)c2ccccc12 | 4% (inactive) |
| O=S(=O)(NCCc1ccccc1)c1ccccc1 | 0.09% (inactive) |
| COc1ccc(CNc2nccs2)cc1 | -0.05% (inactive) |
| Cc1ccc(NC(=O)CN(C)C(=O)COC(=O)c2nccnc2N)cc1 | -0.56% (inactive) |
| CC(C(=O)N(C)CC(=O)Nc1ccccc1C(F)(F)F)N1C(=O)c2ccccc2C1=O (centres undefined) | 2.02% (inactive) |
| CCOC(=O)C1=C(O)CSC1=Nc1cccc(Cl)c1 | -2.26% (inactive) |
| O=C1CC(Sc2ncn[nH]2)C(=O)N1c1ccccc1 (centres undefined) | -1.83% (inactive) |
| COc1ccc(N(C)C(=O)C2CCN(S(=O)(=O)c3cccc4nsnc34)CC2)cc1 | -0.63% (inactive) |
| COc1c(C)cc(C(O)c2ncc(-c3cccc(C(F)(F)F)c3)[nH]2)cc1C (centres undefined) | -1.28% (inactive) |
| N#Cc1ccc(CSc2nnc(-c3ccccn3)n2-c2ccc(Cl)cc2)cc1 | 28% (active) |
| COc1ccc(NC(=O)CCNC(=O)Cn2cnc3sc4c(c3c2=O)CCCC4)cc1OC | -1.59% (inactive) |
| CCN(C(=O)COC(=O)c1ccccc1O)c1cccc2ccccc12 | -1.17% (inactive) |
| Cc1cccc(OCCCC(=O)Nc2ccc(S(=O)(=O)N3CCCC3)cc2)c1 | -3.27% (inactive) |
| CCOc1ccc(CCN2C(=O)C(=O)N([C@@H](Cc3ccc(O)cc3)CN3CCC[C@H]3CN3C(=O)C(=O)NC[C@@H]3CC(C)C)C[C@@H]2Cc2ccccc2)cc1 | 2.35% (inactive) |
